PAFAH1B2 inh = blocks human PAF acetylhydrolase 1b catalytic subunit 2; inhibition, % at 3.39 µM; actives 1.2% (n = 340,000); P68402; recombinant PAFAH1B2, FP-rhodamine activity probe, fluorescence polarization;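 active = inhibition above the mean of all tested compounds plus 3 SD, cut at about 24% in these data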;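 also: 0% = enzyme with DMSO and 100% = wells lacking PAFAH1B2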
DAGLB inh = diacylglycerol lipase beta (human) inhibition; Q8NCG7; HEK293T DAGLB membrane lysate, EnzChek fluorogenic substrate; inhibition, % at 5.17 µM; actives 0.059% (n = 340,000); AID 504411; in the data active = inhibition above about 34%;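 also: 0% = enzyme with vehicle and 100% = wells lacking enzyme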
PAFAH2 inh = PAFAH2 (human) inhibition; Q99487; recombinant PAFAH2, FP-rhodamine activity probe, fluorescence polarization; inhibition, % at 3.39 µM; actives 0.99% (n = 340,000);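 active = inhibition above the mean over all tested compounds plus 3 SD, cut at about 30% in these data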;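 also: inhibitors block probe labeling of enzyme so polarization drops; 0% = enzyme with DMSO and 100% = wells lacking PAFAH2 protein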
ATG4B inh = blocks human ATG4B protease cleavage of LC3 substrate | actives 0.51% (n = 340,000) | AID 504462 | Q9Y4P1 | inhibition, % at 8.33 µM | ATG4B cleavage of LC3-PLA2, NBD-HPC fluorescence, 1 h; in the data active = inhibition above about 40%
Target sequence (Q9Y4P1 whole entry, looked up): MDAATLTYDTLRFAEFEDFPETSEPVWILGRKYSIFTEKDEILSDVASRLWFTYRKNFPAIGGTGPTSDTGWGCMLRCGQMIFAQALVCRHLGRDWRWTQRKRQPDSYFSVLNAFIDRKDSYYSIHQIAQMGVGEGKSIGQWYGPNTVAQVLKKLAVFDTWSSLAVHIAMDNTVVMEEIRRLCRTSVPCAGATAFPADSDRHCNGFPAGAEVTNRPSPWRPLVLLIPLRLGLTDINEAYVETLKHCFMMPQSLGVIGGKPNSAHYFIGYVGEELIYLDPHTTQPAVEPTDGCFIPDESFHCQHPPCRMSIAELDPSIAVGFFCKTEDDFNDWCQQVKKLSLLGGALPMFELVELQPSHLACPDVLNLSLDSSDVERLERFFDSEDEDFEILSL
PAFAH1B3 FP inh = inhibitors of human PAFAH1B3; Q15102; actives 0.28% (n = 340,000); recombinant PAFAH1B3, FP-rhodamine probe, fluorescence polarization; inhibition, % at 3.39 µM;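 active = inhibition above the screen-wide average of all tested compounds plus 3 SD, cut at about 25% in these data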;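 also: 0% = enzyme with DMSO only and 100% = wells lacking PAFAH1B3 protein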
Target sequence (Q15102 whole entry, looked up): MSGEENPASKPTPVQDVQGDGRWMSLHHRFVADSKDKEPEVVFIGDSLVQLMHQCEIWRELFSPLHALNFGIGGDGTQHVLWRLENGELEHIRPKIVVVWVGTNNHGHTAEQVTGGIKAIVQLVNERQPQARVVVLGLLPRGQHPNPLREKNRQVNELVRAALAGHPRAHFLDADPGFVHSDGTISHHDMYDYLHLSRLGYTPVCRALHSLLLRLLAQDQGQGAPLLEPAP
pPAFAH inh = pPAFAH (human) enzyme inhibition; Q13093; recombinant pPAFAH, FP-rhodamine probe fluorescence polarization; inhibition, % at 3.39 µM; actives 1.5% (n = 330,000); AID 463082;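 active = inhibition above the mean inhibition across the screen plus 3 SD, cut at about 25% in these data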;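 also: inhibitors block binding of the rhodamine activity-based probe so polarization drops; 0% = enzyme with DMSO and 100% = wells lacking pPAFAH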
The depositor's hits bear a star; . = no result shown. This is a sample that favours compounds with a hit; in the whole collection about 3% have one here.

SMILES	PAFAH1B2 inh	DAGLB inh	PAFAH2 inh	ATG4B inh	PAFAH1B3 FP inh	pPAFAH inh
C=CCOc1ccc(C=NNc2ccc(S(=O)(=O)Nc3ccccc3C(=O)O)cc2[N+](=O)[O-])cc1OC	9.8	10.3	13.2	23.7	15.1	36.8*
O=S(=O)(Nc1ccc2cn[nH]c2c1)c1ccc(Cl)cc1	31.5*	2.5	17.1	-10.4	11.5	1.4
Cc1ccc(NC2=C(Cl)C(=O)c3ccccc3C2=O)cc1	9.1	5.7	9.1	15.1	16.5	5.7
C[C@@H]1CN([C@@H](C)CO)C(=O)c2cc(NS(=O)(=O)c3cccs3)ccc2O[C@H]1CN(C)Cc1ccc(C(F)(F)F)cc1	5.3	1.6	4.2	-18.3	8.5	27.3*
CC1CCc2sc(C(=O)NN=C3CCCC3)cc2C1 (stereo not drawn)	.	-8.3	.	.	.	.
CCOC(=O)c1c(S(=O)(=O)NCC(=O)N2CCN(c3ccccc3)CC2)c(C)n(C)c1C	-0.8	2.7	-5.8	-7.1	3.9	3.1
COc1ccc(NC(=O)CN2C(=O)NC3(CCCC3)C2=O)cc1Cl	3.6	-1.8	-14.9	-2.0	5.4	-2.8
Cc1occc1C(=O)N1CCN(S(=O)(=O)c2ccccc2)CC1	0.4	-2.3	-1.7	7.3	-1.9	6.7
O=C1NC(=S)SC1=Cc1ccccc1Cl	9.6	17.8	-6.4	3.5	0.9	.
COc1ccc(S(=O)(=O)Nc2ccccc2C)cc1C(=O)N1CCOCC1	1.3	0.2	7.8	4.9	3.4	25.6*
Cc1cc2ncc(-c3cccs3)nc2cc1C	-1.3	-6.3	-0.2	5.2	3.8	.
CCN(CC)CCOC(=O)c1ccc(NC(=O)C(C)NC(=O)C23CC4CC(CC(C4)C2)C3)cc1 (stereo not drawn)	5.3	-2.4	-7.3	9.9	4.4	-3.1
CN1/C(=C\C(=O)COC(=O)c2ccc(O)c(O)c2)C(C)(C)c2ccccc21	.	.	.	15.6	.	32.4*
O=C(CCC(=O)N1CCSc2ccccc21)NCc1ccc(Cl)cc1	25.0*	-3.4	9.3	-2.6	-3.2	0.1
O=C(N/N=C/C=C/c1ccco1)/C(=C/c1ccccc1)NC(=O)c1ccccc1	3.1	4.0	16.2	3.3	10.8	31.1*
CC(C)CC1=C/C(=C/c2ccc(-c3ccccc3)o2)C(=O)O1	0.5	16.1	26.8	29.0	1.8	29.1*
CCOC(=O)c1cc2c(N)c(C(=O)c3ccc(Br)cc3)sc2[nH]c1=O	32.0*	0.8	31.8*	5.4	12.0	10.4
O=C(O)c1ccc(C=NN=Cc2ccco2)cc1	2.4	-3.3	-0.9	6.3	10.4	.
O=C1NC(=S)N/C1=C/c1cccn1-c1ccc([N+](=O)[O-])cc1	8.8	1.5	1.4	31.0	4.8	32.1*
O=C(CSc1ccc(Cl)cc1)NNC(=O)c1cccnc1	28.0*	-0.6	5.1	-2.2	1.2	5.8
CC(C)(CNC(=O)c1ccc(NS(=O)(=O)c2ccc(Br)cc2)cc1)N1CCOCC1	22.6	0.3	-1.5	6.6	-2.8	-1.9
O=C(CCCOc1ccccc1)NC1CCCc2ccccc21 (stereo not drawn)	5.3	-13.1	-6.1	4.7	1.9	5.6
C[C@H]1COC(=O)[C@@H](Cc2ccc(F)cc2)C/C=C\C[C@@H](CC(=O)NCCO)C(=O)N1	1.5	-2.6	7.2	-0.1	-5.7	1.9
CCOC(=O)C1C(C(=O)OCC)C1(c1ccccc1)c1ccccc1 (stereo not drawn)	28.9*	-9.6	-5.5	21.9	8.3	2.5
CC(=O)c1c(C)[nH]c(C(=O)N(C)CC(=O)Nc2ccc(Cl)c(C(F)(F)F)c2)c1C	2.8	2.7	-2.0	-9.1	4.5	-0.3
SMILES	PAFAH1B2 inh	DAGLB inh	PAFAH2 inh	ATG4B inh	PAFAH1B3 FP inh	pPAFAH inh
Cc1ccc(NC(=O)CSCC(=O)N(C)CC(=O)Nc2cccc(F)c2)cc1	7.7	1.7	-1.4	-11.5	4.9	6.5
CCCCn1c(CCC(=O)O)nc2cc(S(=O)(=O)N3CCCC3)ccc21	-2.7	-0.8	-4.9	2.6	6.4	-2.4
Cc1ccc(CCNS(=O)(=O)c2ccc(C)cc2)cc1	26.1*	-7.4	-4.9	-6.0	3.3	18.8
CN(C)c1ccsc1C(=O)NNS(=O)(=O)c1ccc(Cl)cc1	31.7*	-2.0	1.8	-4.2	2.3	-1.3
O=C(O)c1ccn2c(C(=O)c3ccccc3)c(-c3ccccc3)cc2c1	38.0*	1.4	1.2	11.5	4.2	16.1
C[C@H](CO)N1C[C@H](C)[C@@H](CN(C)C(=O)Nc2ccccc2)Oc2ccc(NC(=O)NC3CCCCC3)cc2C1=O	-1.4	-1.4	6.3	-1.7	-4.7	1.1
Cc1nc2scc(C)n2c(=O)c1S(=O)(=O)Nc1ccc(N2CCOCC2)cc1	3.9	5.3	5.0	-3.6	6.2	2.5
C[C@H]1COC(=O)[C@@H](Cc2ccc(F)cc2)CC/C=C/C[C@@H](CC(=O)N(CCO)Cc2ccccc2)C(=O)N1	26.4*	-0.8	1.5	1.4	4.0	4.3
Cc1ccc2[nH]c(=O)c(C3C(C#N)=C(N)Oc4c3ccc3cccnc43)cc2c1 (stereo not drawn)	3.3	29.1	11.0	-2.8	6.8	25.4*
CCc1ccc(/C=C2\SC(=S)N(CCCC(=O)Nc3ccccc3C(=O)O)C2=O)cc1	55.0*	1.0	30.7*	21.2	-2.2	-4.1
CCCn1c(=O)c2ccccc2n2c(Sc3nnnn3-c3ccccc3)nnc12	-2.8	3.2	-7.3	-5.9	7.6	26.9*
Brc1ccc2cccnc2c1	0.4	-1.9	2.2	-0.3	0.7	5.3
COc1ccc(NC(=O)CSCC(=O)Nc2ccc(C)c(S(=O)(=O)N3CCCCCC3)c2)cc1	2.9	-1.2	-4.5	-24.0	-2.4	2.4
Cc1nn(CCCC(=O)NCCc2ccc(Cl)cc2)c(=O)c2nn(-c3ccccc3)c(C)c12	8.8	-1.5	-1.9	-1.1	9.0	7.8
O=C1C=C(N2CCCCC2)c2ccccc2C1=O	.	.	.	14.0	.	11.3
O=C(O)c1cccc2cccc(-c3c4ccc(=O)c(O)c-4oc4c(O)c(O)ccc34)c12	62.2*	3.6	69.0*	37.5	65.8*	.
CC1(C)CC2CC(C)(CN2C(=O)COC(=O)c2ccc(O)cc2O)C1 (stereo not drawn)	25.4*	-0.7	-5.4	-8.7	3.4	7.0
CCOc1cc(N(CC)CC)ccc1/C=C(/C#N)c1nc2ccccc2[nH]1	12.7	-66.9	14.4	-5.5	15.1	26.8*
CC(C)CNC(=O)COC(=O)c1c2c(nc3ccccc13)/C(=C\c1cccs1)CC2	2.2	-6.5	-1.2	0.2	1.6	.
Cc1ccccc1-c1cc2nc(-c3ccc([N+](=O)[O-])cc3)cc(=O)n2[nH]1	4.1	5.9	9.6	1.4	9.9	1.6
COc1cccc(N2CCN(c3ccc4nnc(CCC(=O)Nc5ccccn5)n4n3)CC2)c1	1.6	-3.1	-0.9	-8.2	-4.9	4.2
